Results as given in paper PMC7862700, “An all-to-all approach to the identification of sequence-specific readers for epigenetic DNA modifications on cytosine”.

Columns and labels:
Experiment in all cases: DAPPL (digital affinity profiling via proximity ligation, sequencing); 10 mM Tris-HCl pH 7.5, 50 mM NaCl, 1 mM DTT, 4% glycerol, room temperature, 30 min; GST-TFs on glutathione beads, 16-mer random dsDNA library, 0.1% formaldehyde crosslink after washing; high values mean tight binding
[1] = target: T1, FEV (Homo sapiens, UniProt Q99581 1-238); details: protein: recombinant; tags: N-terminal GST; dsDNA, one strand shown
T1 sequence: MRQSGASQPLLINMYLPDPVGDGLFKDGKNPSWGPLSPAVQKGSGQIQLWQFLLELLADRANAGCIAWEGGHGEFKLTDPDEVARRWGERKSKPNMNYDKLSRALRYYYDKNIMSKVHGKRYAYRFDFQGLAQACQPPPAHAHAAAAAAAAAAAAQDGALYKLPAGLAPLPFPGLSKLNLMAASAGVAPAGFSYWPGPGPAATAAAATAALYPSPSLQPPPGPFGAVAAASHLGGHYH
Procedure, shortened: (§1)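 Binding signal is each hexamer's read frequency for a factor divided by its frequency in the tag-only sample. The factors were GST-fused human transcription factors from yeast, captured on glutathione beads, DNA-barcoded and pooled with that sample. Pools were incubated with 200 nmole of a random double-stranded 16-mer DNA library in Tris/NaCl/DTT/glycerol buffer at room temperature for 30 min, then washed, crosslinked with 0.1% formaldehyde, proximity-ligated with BsaI/T4 ligase (1 h, 37 °C), PCR-amplified and sequenced on an Illumina NextSeq500.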

[2] = target: ETV5 (Homo sapiens, UniProt P41161 1-510); details: protein: recombinant; tags: N-terminal GST; dsDNA, one strand shown
Procedure, shortened: as §1

[3] = target: HSF1 (Homo sapiens, UniProt Q00613 1-529); details: protein: recombinant; tags: N-terminal GST; chain copies: 3; dsDNA, one strand shown
Procedure, shortened: as §1

[4] = target: ELF4 (Homo sapiens, UniProt Q99607 1-663); details: protein: recombinant; tags: N-terminal GST; dsDNA, one strand shown
Procedure, shortened: as §1

[5] = target: T2, ELK4 (Homo sapiens, UniProt P28324-2 1-405); details: protein: recombinant; tags: N-terminal GST; dsDNA, one strand shown
T2 sequence: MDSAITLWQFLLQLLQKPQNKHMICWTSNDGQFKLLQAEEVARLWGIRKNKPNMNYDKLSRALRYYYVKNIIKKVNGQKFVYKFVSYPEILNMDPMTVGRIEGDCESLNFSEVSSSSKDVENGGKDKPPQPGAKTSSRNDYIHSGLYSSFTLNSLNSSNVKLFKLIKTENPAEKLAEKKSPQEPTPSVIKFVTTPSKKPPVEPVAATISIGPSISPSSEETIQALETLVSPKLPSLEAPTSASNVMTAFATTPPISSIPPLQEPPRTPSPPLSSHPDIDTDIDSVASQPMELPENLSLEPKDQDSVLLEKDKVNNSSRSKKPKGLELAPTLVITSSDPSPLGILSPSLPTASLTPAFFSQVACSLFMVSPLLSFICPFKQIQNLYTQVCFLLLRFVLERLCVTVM
Procedure, shortened: as §1

[6] = target: T3, ETV2 (Homo sapiens, UniProt O00321 1-342); details: protein: recombinant; tags: N-terminal GST; dsDNA, one strand shown
T3 sequence: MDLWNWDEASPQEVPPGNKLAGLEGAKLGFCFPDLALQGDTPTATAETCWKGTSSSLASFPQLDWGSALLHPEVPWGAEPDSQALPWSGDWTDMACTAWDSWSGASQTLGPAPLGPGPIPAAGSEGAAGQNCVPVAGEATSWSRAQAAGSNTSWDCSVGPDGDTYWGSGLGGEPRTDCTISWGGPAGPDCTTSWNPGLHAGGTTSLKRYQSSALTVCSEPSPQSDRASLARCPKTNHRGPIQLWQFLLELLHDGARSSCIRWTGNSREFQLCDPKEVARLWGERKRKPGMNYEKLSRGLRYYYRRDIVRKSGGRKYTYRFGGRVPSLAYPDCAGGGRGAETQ
Procedure, shortened: as §1

[7] = target: T4, ELF3 (Homo sapiens, UniProt P78545 1-371); details: protein: recombinant; tags: N-terminal GST; dsDNA, one strand shown
T4 sequence: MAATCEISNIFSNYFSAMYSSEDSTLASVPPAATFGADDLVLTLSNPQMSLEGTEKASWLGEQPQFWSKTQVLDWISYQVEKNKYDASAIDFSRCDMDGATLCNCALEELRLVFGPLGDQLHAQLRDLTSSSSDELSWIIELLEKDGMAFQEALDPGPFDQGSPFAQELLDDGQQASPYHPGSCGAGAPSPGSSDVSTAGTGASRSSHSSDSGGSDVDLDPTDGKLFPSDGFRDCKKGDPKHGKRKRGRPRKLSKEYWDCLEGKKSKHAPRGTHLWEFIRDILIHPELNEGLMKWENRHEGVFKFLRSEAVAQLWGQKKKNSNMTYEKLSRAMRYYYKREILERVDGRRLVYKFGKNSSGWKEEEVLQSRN
Procedure, shortened: as §1

[8] = target: CRX (Homo sapiens, UniProt O43186 1-299); details: protein: recombinant; tags: N-terminal GST; dsDNA, one strand shown
Procedure, shortened: as §1

[9] = target: ETV1 (Homo sapiens, UniProt P50549 1-477); details: protein: recombinant; tags: N-terminal GST; dsDNA, one strand shown
Procedure, shortened: as §1

[10] = target: T5, ERF (Homo sapiens, UniProt P50548 1-548); details: protein: recombinant; tags: N-terminal GST; dsDNA, one strand shown
T5 sequence: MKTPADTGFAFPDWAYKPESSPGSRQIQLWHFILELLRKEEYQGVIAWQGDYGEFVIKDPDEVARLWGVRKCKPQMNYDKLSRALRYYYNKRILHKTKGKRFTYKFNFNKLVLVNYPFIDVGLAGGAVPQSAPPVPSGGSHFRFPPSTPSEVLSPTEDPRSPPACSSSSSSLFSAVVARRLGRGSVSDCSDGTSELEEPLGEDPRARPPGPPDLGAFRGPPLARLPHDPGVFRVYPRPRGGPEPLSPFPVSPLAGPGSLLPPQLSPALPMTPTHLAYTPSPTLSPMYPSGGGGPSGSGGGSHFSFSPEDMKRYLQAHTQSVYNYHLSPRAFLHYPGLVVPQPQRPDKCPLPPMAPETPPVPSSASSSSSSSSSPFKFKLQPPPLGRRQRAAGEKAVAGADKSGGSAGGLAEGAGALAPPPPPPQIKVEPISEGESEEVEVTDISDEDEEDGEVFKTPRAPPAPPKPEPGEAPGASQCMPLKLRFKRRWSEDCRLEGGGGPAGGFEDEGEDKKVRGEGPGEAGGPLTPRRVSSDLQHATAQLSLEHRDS
Procedure, shortened: as §1

[11] = target: T6, ETV3L (Homo sapiens, UniProt Q6ZN32 1-361); details: protein: recombinant; tags: N-terminal GST; dsDNA, one strand shown
T6 sequence: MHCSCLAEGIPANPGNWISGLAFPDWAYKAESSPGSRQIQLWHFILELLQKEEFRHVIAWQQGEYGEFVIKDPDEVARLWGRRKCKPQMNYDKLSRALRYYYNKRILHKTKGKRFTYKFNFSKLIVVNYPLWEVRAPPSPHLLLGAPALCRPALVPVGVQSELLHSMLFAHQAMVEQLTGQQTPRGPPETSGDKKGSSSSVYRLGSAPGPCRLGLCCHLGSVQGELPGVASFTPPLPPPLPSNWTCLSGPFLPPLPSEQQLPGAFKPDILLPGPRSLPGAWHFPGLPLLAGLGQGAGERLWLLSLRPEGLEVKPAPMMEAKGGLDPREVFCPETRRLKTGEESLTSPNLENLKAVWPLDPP
Procedure, shortened: as §1

[12] = target: T7, ETS2 (Homo sapiens, UniProt P15036 1-469); details: protein: recombinant; tags: N-terminal GST; dsDNA, one strand shown
T7 sequence: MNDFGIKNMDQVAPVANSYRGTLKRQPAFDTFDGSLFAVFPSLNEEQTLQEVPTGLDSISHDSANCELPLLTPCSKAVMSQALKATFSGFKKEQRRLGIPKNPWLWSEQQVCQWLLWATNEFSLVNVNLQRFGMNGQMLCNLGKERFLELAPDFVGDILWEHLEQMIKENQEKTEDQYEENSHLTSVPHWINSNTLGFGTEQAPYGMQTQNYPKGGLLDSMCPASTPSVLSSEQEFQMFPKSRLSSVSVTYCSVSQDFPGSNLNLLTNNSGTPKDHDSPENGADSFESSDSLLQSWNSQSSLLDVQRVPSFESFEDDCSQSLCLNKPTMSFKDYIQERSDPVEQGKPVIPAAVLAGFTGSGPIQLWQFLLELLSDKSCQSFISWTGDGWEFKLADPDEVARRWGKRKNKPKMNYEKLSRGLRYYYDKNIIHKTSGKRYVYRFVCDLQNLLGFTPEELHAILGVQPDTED
Procedure, shortened: as §1

[13] = target: T8, SPDEF (Homo sapiens, UniProt O95238 1-335); details: protein: recombinant; tags: N-terminal GST; dsDNA, one strand shown
T8 sequence: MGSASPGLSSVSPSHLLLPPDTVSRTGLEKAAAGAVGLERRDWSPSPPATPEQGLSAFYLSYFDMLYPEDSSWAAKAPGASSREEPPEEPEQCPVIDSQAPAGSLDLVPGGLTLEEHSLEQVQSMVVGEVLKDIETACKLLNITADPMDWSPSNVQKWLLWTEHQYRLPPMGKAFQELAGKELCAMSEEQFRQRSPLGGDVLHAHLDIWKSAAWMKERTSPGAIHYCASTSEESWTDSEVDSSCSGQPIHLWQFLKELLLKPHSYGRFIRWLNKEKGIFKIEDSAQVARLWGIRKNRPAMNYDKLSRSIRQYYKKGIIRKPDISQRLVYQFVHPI
Procedure, shortened: as §1

[14] = target: T9, ETV7 (Homo sapiens, UniProt Q9Y603 1-341); details: protein: recombinant; tags: N-terminal GST; dsDNA, one strand shown
T9 sequence: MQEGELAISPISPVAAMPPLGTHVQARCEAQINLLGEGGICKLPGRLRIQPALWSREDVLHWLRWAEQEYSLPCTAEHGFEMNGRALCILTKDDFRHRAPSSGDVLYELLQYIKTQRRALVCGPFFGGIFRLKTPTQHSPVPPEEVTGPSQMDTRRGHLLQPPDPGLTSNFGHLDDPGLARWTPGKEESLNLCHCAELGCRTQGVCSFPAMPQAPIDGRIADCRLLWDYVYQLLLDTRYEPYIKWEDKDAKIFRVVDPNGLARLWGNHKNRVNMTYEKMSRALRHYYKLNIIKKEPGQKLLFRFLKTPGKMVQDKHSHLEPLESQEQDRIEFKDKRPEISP
Procedure, shortened: as §1

[15] = target: T10, ETV3 (Homo sapiens, UniProt P41162-2 1-143); details: protein: recombinant; tags: N-terminal GST; dsDNA, one strand shown
T10 sequence: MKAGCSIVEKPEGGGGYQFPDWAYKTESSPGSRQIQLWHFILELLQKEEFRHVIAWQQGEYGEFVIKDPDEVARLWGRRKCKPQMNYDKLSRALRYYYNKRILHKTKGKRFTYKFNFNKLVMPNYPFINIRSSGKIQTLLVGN
Procedure, shortened: as §1

[16] = target: ETV6 (Homo sapiens, UniProt P41212 1-452); details: protein: recombinant; tags: N-terminal GST; dsDNA, one strand shown
Procedure, shortened: as §1

[17] = target: T11, ELF5 (Homo sapiens, UniProt Q9UKW6-2 1-255); details: protein: recombinant; tags: N-terminal GST; dsDNA, one strand shown
T11 sequence: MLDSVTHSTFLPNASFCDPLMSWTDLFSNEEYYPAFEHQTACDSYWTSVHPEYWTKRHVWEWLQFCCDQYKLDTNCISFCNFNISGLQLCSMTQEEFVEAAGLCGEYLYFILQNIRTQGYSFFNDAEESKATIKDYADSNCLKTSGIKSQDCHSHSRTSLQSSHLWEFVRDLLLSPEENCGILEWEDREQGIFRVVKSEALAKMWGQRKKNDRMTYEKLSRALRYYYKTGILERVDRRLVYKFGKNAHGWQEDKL
Procedure, shortened: as §1

Sequence of CRX (O43186 whole entry): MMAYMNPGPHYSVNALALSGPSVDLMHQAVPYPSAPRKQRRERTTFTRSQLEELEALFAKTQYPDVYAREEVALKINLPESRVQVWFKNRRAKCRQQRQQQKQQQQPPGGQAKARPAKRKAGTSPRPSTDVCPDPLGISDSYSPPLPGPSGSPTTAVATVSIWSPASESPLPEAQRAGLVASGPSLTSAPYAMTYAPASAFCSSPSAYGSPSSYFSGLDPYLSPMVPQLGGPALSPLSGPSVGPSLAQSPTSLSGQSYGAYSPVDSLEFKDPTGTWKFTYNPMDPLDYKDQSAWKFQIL
Sequence of ETV5 (P41161 whole entry): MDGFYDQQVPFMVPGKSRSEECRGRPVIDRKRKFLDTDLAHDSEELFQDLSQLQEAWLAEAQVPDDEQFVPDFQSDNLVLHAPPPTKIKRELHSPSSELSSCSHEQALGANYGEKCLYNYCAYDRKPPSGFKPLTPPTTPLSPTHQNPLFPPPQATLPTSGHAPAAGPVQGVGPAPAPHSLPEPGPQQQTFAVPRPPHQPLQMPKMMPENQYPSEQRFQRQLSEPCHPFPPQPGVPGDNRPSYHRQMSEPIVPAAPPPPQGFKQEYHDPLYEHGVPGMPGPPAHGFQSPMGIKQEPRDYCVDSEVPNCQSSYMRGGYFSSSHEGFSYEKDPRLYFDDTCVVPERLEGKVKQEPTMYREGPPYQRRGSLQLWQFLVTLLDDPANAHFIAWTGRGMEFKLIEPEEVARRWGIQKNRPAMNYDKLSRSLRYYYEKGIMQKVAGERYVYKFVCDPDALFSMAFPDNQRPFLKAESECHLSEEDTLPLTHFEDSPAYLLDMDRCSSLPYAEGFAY
Sequence of ETV1 (P50549 whole entry): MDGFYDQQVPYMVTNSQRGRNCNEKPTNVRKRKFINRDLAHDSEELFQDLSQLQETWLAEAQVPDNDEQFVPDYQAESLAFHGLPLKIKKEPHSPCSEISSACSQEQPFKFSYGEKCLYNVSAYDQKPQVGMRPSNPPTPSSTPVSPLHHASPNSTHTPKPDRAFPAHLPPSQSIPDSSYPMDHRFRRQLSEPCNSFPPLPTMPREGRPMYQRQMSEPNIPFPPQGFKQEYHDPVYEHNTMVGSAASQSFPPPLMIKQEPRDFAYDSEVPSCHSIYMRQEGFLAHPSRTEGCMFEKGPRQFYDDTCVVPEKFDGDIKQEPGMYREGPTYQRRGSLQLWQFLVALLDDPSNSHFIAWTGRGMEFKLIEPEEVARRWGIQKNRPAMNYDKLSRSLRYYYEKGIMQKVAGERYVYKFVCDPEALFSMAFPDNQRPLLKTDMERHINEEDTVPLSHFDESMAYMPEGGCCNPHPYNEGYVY
Sequence of HSF1 (Q00613 whole entry): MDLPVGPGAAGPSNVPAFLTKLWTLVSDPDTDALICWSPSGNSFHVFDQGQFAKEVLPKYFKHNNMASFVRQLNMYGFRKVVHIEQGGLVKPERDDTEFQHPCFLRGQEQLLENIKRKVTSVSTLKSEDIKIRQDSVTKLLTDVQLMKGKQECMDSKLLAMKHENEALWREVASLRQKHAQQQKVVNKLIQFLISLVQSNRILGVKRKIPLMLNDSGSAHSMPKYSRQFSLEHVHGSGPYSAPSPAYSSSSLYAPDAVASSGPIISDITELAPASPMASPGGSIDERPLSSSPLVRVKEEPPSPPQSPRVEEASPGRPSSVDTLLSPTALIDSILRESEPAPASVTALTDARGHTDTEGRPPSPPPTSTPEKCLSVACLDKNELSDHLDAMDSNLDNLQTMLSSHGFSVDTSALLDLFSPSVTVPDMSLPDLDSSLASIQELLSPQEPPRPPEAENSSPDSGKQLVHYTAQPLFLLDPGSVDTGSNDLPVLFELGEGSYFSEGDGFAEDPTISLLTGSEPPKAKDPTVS
Sequence of ETV6 (P41212 whole entry): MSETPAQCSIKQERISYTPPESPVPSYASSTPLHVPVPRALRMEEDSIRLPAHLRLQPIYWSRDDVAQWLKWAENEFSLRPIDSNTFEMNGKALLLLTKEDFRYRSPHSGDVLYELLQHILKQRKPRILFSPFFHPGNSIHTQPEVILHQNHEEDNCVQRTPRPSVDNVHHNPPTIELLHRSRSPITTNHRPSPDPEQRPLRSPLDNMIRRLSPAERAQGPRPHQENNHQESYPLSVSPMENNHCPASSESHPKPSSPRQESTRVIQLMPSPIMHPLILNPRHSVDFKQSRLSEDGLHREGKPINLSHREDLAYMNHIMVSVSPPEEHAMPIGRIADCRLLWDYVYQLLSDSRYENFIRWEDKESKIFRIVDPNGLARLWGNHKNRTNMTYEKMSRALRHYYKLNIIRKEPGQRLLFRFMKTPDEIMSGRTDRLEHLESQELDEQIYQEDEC
Sequence of ELF4 (Q99607 whole entry): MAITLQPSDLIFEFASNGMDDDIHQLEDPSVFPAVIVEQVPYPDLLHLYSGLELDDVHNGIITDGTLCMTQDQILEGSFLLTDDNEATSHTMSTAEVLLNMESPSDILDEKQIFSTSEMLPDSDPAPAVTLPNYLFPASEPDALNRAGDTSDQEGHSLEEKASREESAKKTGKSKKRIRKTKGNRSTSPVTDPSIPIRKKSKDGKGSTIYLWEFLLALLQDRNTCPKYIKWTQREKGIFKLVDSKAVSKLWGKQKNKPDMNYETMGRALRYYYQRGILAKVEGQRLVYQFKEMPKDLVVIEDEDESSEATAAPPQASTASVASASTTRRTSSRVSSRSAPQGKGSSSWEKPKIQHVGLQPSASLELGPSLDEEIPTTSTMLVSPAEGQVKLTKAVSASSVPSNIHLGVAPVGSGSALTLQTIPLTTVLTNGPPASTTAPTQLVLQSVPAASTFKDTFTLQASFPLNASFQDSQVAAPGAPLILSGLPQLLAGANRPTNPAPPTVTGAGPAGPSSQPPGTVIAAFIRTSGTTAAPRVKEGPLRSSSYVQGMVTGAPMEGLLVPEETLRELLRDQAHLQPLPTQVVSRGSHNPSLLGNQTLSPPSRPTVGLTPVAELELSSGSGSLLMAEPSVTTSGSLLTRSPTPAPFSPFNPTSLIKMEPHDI

Sequence | binding signal [1] | binding signal [2] | binding signal [3] | binding signal [4] | binding signal [5] | binding signal [6] | binding signal [7] | binding signal [8] | binding signal [9] | binding signal [10] | binding signal [11] | binding signal [12] | binding signal [13] | binding signal [14] | binding signal [15] | binding signal [16] | binding signal [17]
TGACTA | 1.01 fold enrichment (6-mer frequency, TF over GST control) | 1.04 fold enrichment (6-mer frequency, TF over GST control) | 1.04 fold enrichment (6-mer frequency, TF over GST control) | 1.09 fold enrichment (6-mer frequency, TF over GST control) | 1.06 fold enrichment (6-mer frequency, TF over GST control) | 1.17 fold enrichment (6-mer frequency, TF over GST control) | 1.08 fold enrichment (6-mer frequency, TF over GST control) | 1.17 fold enrichment (6-mer frequency, TF over GST control) | 1.15 fold enrichment (6-mer frequency, TF over GST control) | 1.14 fold enrichment (6-mer frequency, TF over GST control) | 1.08 fold enrichment (6-mer frequency, TF over GST control) | 1.04 fold enrichment (6-mer frequency, TF over GST control) | 1.08 fold enrichment (6-mer frequency, TF over GST control) | 1.07 fold enrichment (6-mer frequency, TF over GST control) | 1.05 fold enrichment (6-mer frequency, TF over GST control) | 1.15 fold enrichment (6-mer frequency, TF over GST control) | –
ATTAGG | 1.01 fold enrichment (6-mer frequency, TF over GST control) | 1.11 fold enrichment (6-mer frequency, TF over GST control) | 1.57 fold enrichment (6-mer frequency, TF over GST control) | 1.07 fold enrichment (6-mer frequency, TF over GST control) | 1.06 fold enrichment (6-mer frequency, TF over GST control) | 1.05 fold enrichment (6-mer frequency, TF over GST control) | 1.04 fold enrichment (6-mer frequency, TF over GST control) | 2.38 fold enrichment (6-mer frequency, TF over GST control) | 1.01 fold enrichment (6-mer frequency, TF over GST control) | 1.26 fold enrichment (6-mer frequency, TF over GST control) | 1.12 fold enrichment (6-mer frequency, TF over GST control) | 1.06 fold enrichment (6-mer frequency, TF over GST control) | 1.11 fold enrichment (6-mer frequency, TF over GST control) | 1.15 fold enrichment (6-mer frequency, TF over GST control) | 1.06 fold enrichment (6-mer frequency, TF over GST control) | 1.09 fold enrichment (6-mer frequency, TF over GST control) | 1.12 fold enrichment (6-mer frequency, TF over GST control)
